Inconclusive results are not listed. Some compounds were tested as several samples or in several runs, with calls that do not always agree. The source made the active and inactive calls. The calls were made as follows, unless noted: active = hit-call score of the fitted dose curve at least 0.9, where 1 is the maximum; inactive = score below 0.9.

The target of experiment [1] is human Retinoid X Receptor beta (RXRb), RXRB (gene 6257) (UniProt P28702). In words: ATG_RXRb_TRANS: Attagene TRANS-FACTORIAL HepG2 Assay for human Retinoid X Receptor beta (RXRb) (AID 2283013; active = hit-call score of the fitted dose curve at least 0.9, where 1 is the maximum). An outline of the steps:
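Readout is reporter transcript induction after 24 h dosing. It is measured by RT-PCR of total RNA followed by fluorescent capillary electrophoresis. HepG2 liver cells carry transfected multiple reporter units driven by an exogenous RXRb-Gal4 fusion; activity is relative to DMSO.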

Experiment [2] deals with human Thyroid Receptor alpha (THRa1), THRA (gene 7067) (UniProt P10827). Description: ATG_THRa1_TRANS: Attagene TRANS-FACTORIAL HepG2 Assay for human Thyroid Receptor alpha (THRa1) (AID 2283014; active = hit-call score of the fitted dose curve at least 0.9, where 1 is the maximum). In a few lines:
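Measured here is mRNA from a GAL4-UAS reporter in transfected HepG2 cells carrying a Gal4-fused receptor, 24 h post-dose. DMSO served as negative control and baseline.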

Read-out in experiment [3]: E-selectin (Homo sapiens) (UniProt P16581)
Description: BSK_3C_Eselectin: BioMAP Diversity Plus: 3C Assay for Eselectin Biomarker Activity (AID 2283015).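 As to outcome: cell surface E-selectin protein quantified by ELISA 24 h after dosing.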 Conditions: primary human endothelial cells (HUVEC); actives raise or lower the signal. In a few lines:
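Endpoint derived by bidirectional fitting against DMSO vehicle; signal is ELISA-detected E-selectin from primary HUVEC at 24 h post-dosing, with parallel SRB staining (0.1% SRB, 560 nm) flagging cytotoxicity.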

Read-out in experiment [4]: Interleukin-1 alpha (IL1a), IL1A (gene 3552)
In words: BSK_BE3C_IL1a: BioMAP Diversity Plus: BE3C Assay for Interleukin-1 alpha (IL1a) Biomarker Activity (AID 2283016). Conditions: primary human bronchial epithelial cells; actives raise or lower the signal. An outline of the steps: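 IL-1a measured by ELISA after 24 h treatment of human primary bronchial epithelial cells, with gain or loss of signal fitted versus DMSO. Parallel cultures stained with SRB gauge overt cytotoxicity.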

Read-out in experiment [5]: Monocyte Chemoattractant Protein-1 (MCP1), CCL2 (gene 6347)
In words: BSK_3C_MCP1: BioMAP Diversity Plus: 3C Assay for Monocyte Chemoattractant Protein-1 (MCP1) Biomarker Activity (AID 2283017). Conditions: primary human endothelial cells (HUVEC); actives raise or lower the signal. An outline of the steps: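 Using human vascular primary endothelium, researchers measured MCP-1 by ELISA 24 h after treatment, with DMSO serving as negative control for bidirectional fitting.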

Read-out in experiment [6]: Monocyte Chemoattractant Protein-1 (MCP1), CCL2 (gene 6347)
In words: BSK_4H_MCP1: BioMAP Diversity Plus: 4H Assay for Monocyte Chemoattractant Protein-1 (MCP1) Biomarker Activity (AID 2283018). Conditions: primary human endothelial cells (HUVEC); actives raise or lower the signal. In a few lines: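 ELISA of MCP-1 (CCL2) 24 h after chemical dosing of HUVEC in the BioMAP 4H system. Gain or loss versus DMSO fitted; parallel SRB staining (560 nm) tracked overt cytotoxicity.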

Read-out in experiment [7]: Human Leukocyte Antigen - DR isotype (HLADR), HLA-DRA (gene 3122)
Description: BSK_3C_HLADR: BioMAP Diversity Plus: 3C Assay for Human Leukocyte Antigen - DR isotype (HLADR) Biomarker Activity (AID 2283019). Conditions: primary human endothelial cells (HUVEC); actives raise or lower the signal. In a few lines: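 Compound added to primary HUVEC cultures, 24 h incubation, then HLA-DR determined by ELISA; endpoint derived by bidirectional fitting relative to DMSO negative control.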

Read-out in experiment [8]: Interleukin-8 (IL8), CXCL8 (gene 3576)
In words: BSK_3C_IL8: BioMAP Diversity Plus: 3C Assay for Interleukin-8 (IL8) Biomarker Activity (AID 2283020). Conditions: primary human endothelial cells (HUVEC); actives raise or lower the signal. In a few lines: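 IL-8 was measured by ELISA in HUVEC cultures 24 h after chemical dosing, with gain or loss of signal fitted relative to DMSO. Parallel SRB total-protein staining tracked overt cytotoxicity.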

Read-out in experiment [9]: Monokine induced gamma interferon (MIG), CXCL9 (gene 4283)
Description: BSK_3C_MIG: BioMAP Diversity Plus: 3C Assay for Monokine induced gamma interferon (MIG) Biomarker Activity (AID 2283021).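 As to AC50: MIG protein level measured by immunoassay in the treated endothelial cultures.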 Conditions: primary human endothelial cells (HUVEC); actives raise or lower the signal. In a few lines:
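ELISA measurement of MIG in human umbilical vein endothelial cells 24 h after treatment. Cytotoxicity tracked by SRB staining in parallel cultures; gain or loss of signal fitted relative to DMSO.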

The target in experiment [10] is human Vitamin D Receptor (VDR), VDR (gene 7421) (UniProt P11473). Description: ATG_VDR_TRANS: Attagene TRANS-FACTORIAL HepG2 Assay for human Vitamin D Receptor (VDR) (AID 2283022; active = hit-call score of the fitted dose curve at least 0.9, where 1 is the maximum). An outline of the steps:
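Multiplexed TRANS reporter in HepG2; 24 h treatment; reporter mRNA by RT-PCR plus capillary electrophoresis; upregulation scored relative to DMSO.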

A short description of experiment [11]: BSK_3C_SRB: Viability Assessment in the BioMAP Diversity Plus: 3C Assay (AID 2283023).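 Also: cells read 24 h after compound dosing; fitted both ways against DMSO so a hit may be signal rise or drop.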 Conditions: primary human endothelial cells (HUVEC). An outline of the steps: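 Overt cytotoxicity is gauged in parallel confluent HUVEC cultures by SRB total-protein staining at the time of biomarker measurement, 24 h after dosing. Gain or loss of signal is fitted versus DMSO.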

Read-out in experiment [12]: Matrix Metallopeptidase 1 (MMP1), MMP1 (gene 4312)
In words: BSK_BE3C_MMP1: BioMAP Diversity Plus: BE3C Assay for Matrix Metallopeptidase 1 (MMP1) Biomarker Activity (AID 2283024). Conditions: primary human bronchial epithelial cells; actives raise or lower the signal. In a few lines:
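ELISA measurement of MMP-1 after 24 h compound exposure of primary human bronchial epithelial cells. Changes in either direction fitted relative to DMSO; parallel SRB staining checked overt cytotoxicity.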

The nature of experiment [13]: BSK_3C_Vis: BioMAP Diversity Plus: 3C Assay for Morphology Visualization (AID 2283025).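 Also: fitted both ways so gain or loss versus DMSO counts.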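 As to AC50: light microscopy image of cell morphology used as background control.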 Conditions: primary human endothelial cells (HUVEC). An outline of the steps: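 Light-microscopy visualization of HUVEC cultures at 24 h post-treatment, with DMSO as baseline for bidirectional fitting.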
Read-out in experiment [14]: Pselectin, SELP (gene 6403)
Description: BSK_4H_Pselectin: BioMAP Diversity Plus: 4H Assay for Pselectin Biomarker Activity (AID 2283026). Conditions: primary human endothelial cells (HUVEC); actives raise or lower the signal. In a few lines: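 ELISA of surface P-selectin on HUVEC, 24 h after dosing, with parallel SRB staining (0.1% after 10% TCA fixation, 560 nm) for overt cytotoxicity. Activity fitted in both directions relative to DMSO.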

Experiment [15] is described as follows: BSK_4H_SRB: Viability Assessment in the BioMAP Diversity Plus: 4H Assay (AID 2283027).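 Also: cells exposed to compound for 24 h before staining.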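 As to AC50: curves fitted both ways versus DMSO so AC50 may be loss or gain.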 Conditions: primary human endothelial cells (HUVEC). In a few lines:
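HUVEC, 24 h post-dose; 10% TCA fix, 0.1% SRB stain, A560 nm. Total protein = overt cytotoxicity, parallel to biomarker read. Bidirectional fit vs DMSO baseline.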

Experiment [16] in a line: BSK_BE3C_SRB: Viability Assessment in the BioMAP Diversity Plus: BE3C Assay (AID 2283028).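 As to AC50: fitted both ways so AC50 may mark signal gain or loss versus DMSO.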 Conditions: primary human bronchial epithelial cells. An outline of the steps: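 SRB total-protein staining (0.1%, after TCA fixation) of chemically dosed human bronchial epithelial primary cells at 24 h; DMSO serves as the negative control for bidirectional curve fitting.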
Read-out in experiment [17]: Urokinase-type plasminogen activator receptor (uPAR), PLAUR (gene 5329)
In words: BSK_4H_uPAR: BioMAP Diversity Plus: 4H Assay for Urokinase-type plasminogen activator receptor (uPAR) Biomarker Activity (AID 2283030). Conditions: primary human endothelial cells (HUVEC); actives raise or lower the signal. In a few lines:
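Endpoint derived via bidirectional curve fitting against DMSO baseline; readout was ELISA detection of uPAR on umbilical vein endothelial cells at 24 h post-treatment, with SRB-stained parallel cultures assessing cytotoxicity.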

Read-out in experiment [18]: Vascular endothelial growth factor receptor 2 (Homo sapiens) (UniProt P35968)
In words: BSK_4H_VEGFRII: BioMAP Diversity Plus: 4H Assay for Vascular endothelial growth factor receptor 2 (VEGFR2) Biomarker Activity (AID 2283031).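 As to AC50: cell-surface VEGFR2 protein level quantified by ELISA.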 Conditions: primary human endothelial cells (HUVEC); actives raise or lower the signal. In a few lines: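 In this multiplexed HUVEC system, biomarker ELISA was performed after 24 h chemical exposure. Parallel SRB staining (TCA fixation, 560 nm) tracked cytotoxicity; DMSO served as baseline.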

Read-out in experiment [19]: Human Leukocyte Antigen - DR isotype (HLADR), HLA-DRA (gene 3122)
In words: BSK_BE3C_HLADR: BioMAP Diversity Plus: BE3C Assay for Human Leukocyte Antigen - DR isotype (HLADR) Biomarker Activity (AID 2283032). Conditions: primary human bronchial epithelial cells; actives raise or lower the signal. An outline of the steps: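 Cell-surface HLA-DR ELISA readout at 24 h after dosing in the BE3C primary human lung bronchial epithelial system; gain or loss of signal against DMSO, with parallel sulforhodamine B staining of total protein for overt cytotoxicity.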

Read-out in experiment [20]: Thrombomodulin, THBD (gene 7056)
In words: BSK_3C_Thrombomodulin: BioMAP Diversity Plus: 3C Assay for Thrombomodulin Biomarker Activity (AID 2283029). Conditions: primary human endothelial cells (HUVEC); actives raise or lower the signal. In a few lines:
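ELISA measurement of thrombomodulin on HUVEC surface 24 h after chemical dosing; activity fitted in both directions relative to DMSO vehicle.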

human Retinoid X Receptor beta (RXRb), RXRB (gene 6257), sequence (P28702 whole entry, looked up, the tested form may be a part): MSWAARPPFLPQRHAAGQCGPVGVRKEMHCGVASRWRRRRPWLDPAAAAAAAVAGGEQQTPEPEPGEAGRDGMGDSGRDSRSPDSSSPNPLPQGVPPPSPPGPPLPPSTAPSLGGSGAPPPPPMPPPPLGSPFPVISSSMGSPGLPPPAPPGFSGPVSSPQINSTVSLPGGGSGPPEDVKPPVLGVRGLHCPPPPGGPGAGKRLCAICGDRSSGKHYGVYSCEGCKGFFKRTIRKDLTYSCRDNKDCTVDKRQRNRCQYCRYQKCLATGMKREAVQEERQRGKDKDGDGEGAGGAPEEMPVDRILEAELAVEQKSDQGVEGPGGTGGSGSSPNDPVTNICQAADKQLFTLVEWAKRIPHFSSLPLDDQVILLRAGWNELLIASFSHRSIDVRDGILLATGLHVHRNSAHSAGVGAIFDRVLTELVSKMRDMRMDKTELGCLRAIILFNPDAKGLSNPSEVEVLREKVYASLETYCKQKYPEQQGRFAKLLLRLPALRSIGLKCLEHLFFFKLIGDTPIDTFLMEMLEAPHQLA
human Vitamin D Receptor (VDR), VDR (gene 7421), sequence (P11473 whole entry, looked up): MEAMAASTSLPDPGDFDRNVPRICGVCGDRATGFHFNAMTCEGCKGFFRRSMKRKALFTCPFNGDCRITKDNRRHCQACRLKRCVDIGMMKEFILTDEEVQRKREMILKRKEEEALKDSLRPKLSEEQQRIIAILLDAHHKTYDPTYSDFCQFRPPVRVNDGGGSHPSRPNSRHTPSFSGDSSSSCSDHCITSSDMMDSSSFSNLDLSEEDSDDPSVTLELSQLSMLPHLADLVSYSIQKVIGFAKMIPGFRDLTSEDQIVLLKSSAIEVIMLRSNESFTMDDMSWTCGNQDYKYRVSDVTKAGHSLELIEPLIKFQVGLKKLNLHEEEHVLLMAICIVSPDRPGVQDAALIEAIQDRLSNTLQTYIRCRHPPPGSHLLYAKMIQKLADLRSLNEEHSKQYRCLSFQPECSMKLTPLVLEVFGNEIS
E-selectin (Homo sapiens), sequence (P16581 whole entry, looked up): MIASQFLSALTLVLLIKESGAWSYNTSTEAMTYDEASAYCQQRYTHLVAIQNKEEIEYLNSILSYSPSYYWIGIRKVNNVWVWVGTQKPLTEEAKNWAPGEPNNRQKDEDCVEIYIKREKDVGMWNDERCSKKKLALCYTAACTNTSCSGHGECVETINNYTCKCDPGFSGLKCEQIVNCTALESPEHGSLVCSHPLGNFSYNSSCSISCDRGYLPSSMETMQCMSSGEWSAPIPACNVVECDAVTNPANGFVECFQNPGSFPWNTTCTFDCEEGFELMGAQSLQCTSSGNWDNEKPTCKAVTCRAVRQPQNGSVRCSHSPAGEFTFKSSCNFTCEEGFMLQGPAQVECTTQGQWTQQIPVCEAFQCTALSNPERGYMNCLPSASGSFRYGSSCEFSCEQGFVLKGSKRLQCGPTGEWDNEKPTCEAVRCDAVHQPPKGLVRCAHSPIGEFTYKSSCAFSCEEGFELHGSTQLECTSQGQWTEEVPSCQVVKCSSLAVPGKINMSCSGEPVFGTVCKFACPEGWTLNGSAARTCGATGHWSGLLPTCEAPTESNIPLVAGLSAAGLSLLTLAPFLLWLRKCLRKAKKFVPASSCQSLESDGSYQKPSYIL
human Thyroid Receptor alpha (THRa1), THRA (gene 7067), sequence (P10827 whole entry, looked up, the tested form may be a part): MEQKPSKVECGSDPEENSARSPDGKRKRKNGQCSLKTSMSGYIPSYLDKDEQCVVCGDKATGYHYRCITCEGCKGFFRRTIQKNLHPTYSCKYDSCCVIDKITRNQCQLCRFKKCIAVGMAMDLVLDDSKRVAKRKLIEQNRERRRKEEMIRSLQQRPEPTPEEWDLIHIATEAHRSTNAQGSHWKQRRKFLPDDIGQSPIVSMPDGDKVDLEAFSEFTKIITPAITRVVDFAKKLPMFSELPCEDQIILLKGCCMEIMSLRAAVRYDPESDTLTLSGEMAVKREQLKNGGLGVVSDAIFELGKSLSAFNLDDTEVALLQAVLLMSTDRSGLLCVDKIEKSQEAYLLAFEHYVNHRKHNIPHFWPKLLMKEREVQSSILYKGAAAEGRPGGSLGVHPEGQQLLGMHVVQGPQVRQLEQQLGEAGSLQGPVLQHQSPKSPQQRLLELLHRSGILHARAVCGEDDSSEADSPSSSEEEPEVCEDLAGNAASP

As to `Clc1ccc(COC(Cn2ccnc2)c2ccc(Cl)cc2Cl)cc1` (centres undefined), the concentration at half-maximal activity (AC50) in [1] is 0.103 µM (active).
For `CCOP(OCC)OCC`, the outcome in experiment [1] was inactive.
In the case of `CNC`, in experiment [1], the compound was classed as inactive.
Regarding `ClCCBr`, in experiment [1], the outcome was inactive.
Consider `COc1cc(-c2ccc(N)c(OC)c2)ccc1N`, for which the concentration at half-maximal activity (AC50) is 27.6 µM (active) in experiment [1]; 5.28 µM (active) in [4]; 30 µM (active) in experiment [5]; 25.5 µM (active) in experiment [7]; 14.4 µM (active) in [8]; 4.7 µM (active) in experiment [12]. Besides, the result in experiment [2], in experiment [3], in experiment [4], in experiment [5], in [6] and in [7] was inactive. The result in experiment [8], in [9], in [10], in experiment [11], in [12] and in experiment [13] was inactive. Moreover, the outcome in [14], in experiment [15], in experiment [16], in experiment [17], in experiment [18] and in [19] was inactive.
For the compound `CCCCCCCCCl`, the outcome in [1] was inactive.
In the case of `CC(C)(c1ccccc1)c1ccc(O)c(C(C)(C)c2ccccc2)c1`, the concentration at half-maximal activity (AC50) was 1.66 µM (active) in experiment [1]; 10.6 µM (active) in [3]; 28.5 µM (active) in experiment [4]; 10.8 µM (active) in experiment [5]; 7.28 µM (active) in experiment [6]; 7.99 µM (active) in experiment [7]. Also, the concentration at half-maximal activity (AC50) in experiment [8] is 10.1 µM (active); in experiment [9], 10.5 µM (active); in [11], 8.56 µM (active); in experiment [12], 32.3 µM (active); in experiment [13] it was 5.31 µM (active); in experiment [14], 6.57 µM (active). The half-maximal activity concentration (AC50) in experiment [15] was 8.09 µM (active); in experiment [16], 25.6 µM (active); in experiment [17], 9.78 µM (active); in experiment [18] it was 7.22 µM (active); in experiment [19], 13.6 µM (active). Moreover, the compound was called inactive in [2], in experiment [10] and in experiment [20].
